The source of these data is PubChem BioAssay (NCATS).

Assay [1] is described as follows: Cell Viability - BJ (AID 421; calls by dose curve;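 further: potency means the concentration at half of the fitted maximal effect; cells exposed to compound for 40 hours at 37 °C before readout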). Conditions: BJ fibroblast viability, qHTS. The procedure, abridged: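 Cytotoxicity as drop in intracellular ATP (CellTiter-Glo, 20 min RT) after 40 hr compound exposure of BJ fibroblasts at 37 °C. Titrations scaled between DMSO and 100 uM tamoxifen, Hill-fitted for AC50.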
Assay [2] is described as follows: Cell Viability - Jurkat (AID 426;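 active means dose-dependent loss of cell ATP signal giving a full or clear fitted curve, ranked by lower potency value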;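 further: potency means the concentration at half of the fitted maximal effect; cells exposed to compound for 40 hours at 37 °C before ATP read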). Conditions: qHTS. The method, boiled down:
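Seed 5000 Jurkat E6-1 cells/well; add compound; incubate 40 hr at 37 °C; add CellTiter-Glo; wait 20 min at room temperature; read luminescence. Fit concentration-response with Hill equation for AC50.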
(Quantitative high-throughput screening tests each substance at several concentrations.)

Assay [3] can be described thus: Cell Viability - H-4-II-E (AID 543).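 Further: cells exposed to compound for 40 hours; on the % scale 0 is the no-effect control and ±100 the full control effect; nearly all actives have a fitted effect of over 35% in size.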 The following applies: H-4-II-E rat hepatoma viability; series mostly up to 92.2 µM. The method, boiled down: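 Here, cytotoxicity is measured in the rat hepatoma line H-4-II-E as loss of intracellular ATP after 40 hr compound treatment, detected by luciferase luminescence.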
Assay [4] in a line: MultiTox-Fluor Cytotoxicity Assay - LYMP1-001 - Live Cells (AID 947).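 Further: 0% = DMSO only and full inhibition = tetraoctylammonium bromide control.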 Conditions: LYMP1-001 lymphoblastoid cells, live-cell protease fluorescence viability; series mostly up to 92.2 µM.
Assay [5] is described as follows: Cell Viability - LYMP2-004 (AID 966).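 Further: plate controls were DMSO only for no effect and tetraoctylammonium bromide control for full effect; nearly all actives have a fitted effect of over 65% in size.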 Conditions: LYMP2-004 lymphoblastoid cell viability, qHTS; series mostly up to 92.2 µM. The procedure, abridged: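 Acute toxicity is scored as a concentration-dependent drop in intracellular ATP, quantified by luciferase luminescence, in human lymphoblastoid cells exposed to compound for 24 hr. AC50 derives from Hill-equation modelling.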

The target of assay [6] is Estrogen receptor (Homo sapiens) (UniProt P03372). Put plainly: qHTS assay for small molecule antagonists of estrogen receptor alpha signaling (AID 588513; active means well fitted curve in the direction sought with a large enough effect in the signal ratio, with a control signal flat, not every such curve was filed as active; the % refers to the signal ratio; further: on the % scale 0 is the no-effect control and ±100 the full control effect). Conditions: ER-alpha-UAS-bla HEK293, beta-lactamase ratio, antagonist mode; series mostly up to 76.9 µM. The procedure, abridged:
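ER-alpha-UAS-bla GripTite HEK 293 cells in medium with 2% charcoal/dextran-treated FBS were preincubated 4 h at 37 C, dosed with compound (1:2 titration), stimulated with 0.5nM 17-beta-estradiol for 18 h, then read by CCF4 beta-lactamase fluorescence.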

Assay [7] has the same target. The experiment in a line: qHTS assay for small molecule agonists of estrogen receptor alpha signaling (AID 588514; calls by dose curve;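 further: 0% = vehicle only and 100% = reference agonist; nearly all actives have a fitted effect of over 70% in size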). The following applies: ER-alpha-UAS-bla HEK293, beta-lactamase ratio, 18 h; series mostly up to 76.8 µM. The method, boiled down:
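Reporter-gene assay. […] controls beta-lactamase in HEK 293 GripTite cells; after 18 hrs with compound, CCF4 substrate is added for 2 hrs and fluorescence is read.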

The nature of assay [8]: qHTS assay for small molecule antagonists of peroxisome proliferator-activated receptor delta signaling (AID 588535; active means well fitted inhibition curve with a large enough effect in the signal ratio, with a control signal flat, not every such curve was filed as active; the % refers to the signal ratio;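 on max response: cells co-treated with a PPAR-delta agonist as stimulator during compound exposure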). The following applies: HEK293T PPARd-UAS-bla, beta-lactamase FRET ratio, 18 h; 460 nm channel. The procedure, abridged:
(§1)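 Cells were seeded at 4000 per well in assay medium containing 2% charcoal/dextran FBS and held 5 hrs at 37 C. Compounds were then added for 18 hrs. CCF4 substrate was applied for 2 hrs at room temperature before fluorescence reading.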

Assay [9] has as its target Peroxisome proliferator-activated receptor delta (Homo sapiens) (UniProt Q03181). The description is as above. The following applies: HEK293T PPARd-UAS-bla, beta-lactamase FRET ratio, 18 h; series mostly up to 76.7 µM. The procedure, abridged: as §1
Assay [10] addresses Retinoic acid receptor RXR-alpha (Homo sapiens) (UniProt P19793). Put plainly: qHTS assay for small molecule agonists of retinoid X receptor alpha signaling (AID 588544; calls by dose curve;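 further: 0% = DMSO basal wells and 100% = reference agonist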). Conditions: HEK293T RXRa-UAS-bla, beta-lactamase reporter, 18 h; series mostly up to 76.7 µM.
Assay [11] can be described thus: qHTS assay for small molecule agonists of the antioxidant response element (ARE) signaling pathway (AID 651741; active means well fitted activation curve with a large enough effect in the signal ratio; the % refers to the signal ratio; further: potency means the concentration at half of the fitted maximal effect; on activation: % of control where 0% means no effect). The following applies: HepG2 ARE-bla reporter, beta-lactamase FRET ratio, 16 h; series mostly up to 96 µM. The procedure, abridged:
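HepG2 ARE-bla cells plated at 2,000 cells/well and incubated 5 h at 37 C/5% CO2 received 23 nL compound in DMSO. After 16 h at 37 C, LiveBLAzer B/G FRET substrate was applied for 2 h at room temperature and fluorescence read.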

Assay [12] is described as follows: qHTS assay for small molecule disruptors of the mitochondrial membrane potential - 5 hr assay (AID 651755; calls by dose curve; further: nearly all actives have a fitted effect of over 40% in size; further: potency means the concentration at half of the fitted maximal effect). The following applies: JC-1-type ratio dye; series mostly up to 92.2 µM. The method, boiled down: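 HepG2 cells (2,000/well), attached overnight, exposed to compound 5 hr at 37C, then Mito-MPS dye 30 min. Fluorescence read for monomers (490/535 nm) and aggregates (540/590 nm).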

Assay [13] is described as follows: qHTS assay for environmental chemicals that activate the Aryl hydrocarbon Receptor (AhR) signaling pathway (AID 651777). Further: % of control where 0% means no effect; nearly all actives have a fitted effect of over 15% in size. Conditions: 1A2-DRE human hepatoma cells, luciferase, 24 h; activation: stronger effect = higher value. The procedure, abridged:
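Concentration–response screening used 1,200 1A2-DRE cells per well, 24 hr compound exposure (37 C, 5% CO2), and One-Glo luminescence as the AhR-driven CYP1A2 reporter signal.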

Assay [14] is described as follows: qHTS assay for small molecule agonists of the antioxidant response element (ARE) signaling pathway measured by Nrf2-dependant transcriptional activity (AID 720636; active means well fitted curve in the direction sought with a large enough effect in the repeat runs; an effect the other way counts as inactive or inconclusive; further: % of control where 0% means no effect). The following applies: ARE-luc HepG2, Nrf2 luciferase reporter, 16 h; series mostly up to 92.4 µM. The method, boiled down: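 Attachment 6 hr at 37 C, then compound versus DMSO vehicle for 16 hr in ARE-luc HepG2 cells (1% dialyzed FBS); luminescence recorded 30 min after ONE-Glo addition at room temperature.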

Assay [15] is described as follows: Cell Viability - NIH 3T3 (AID 541).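 Further: cells exposed to compound for 40 hours; plate controls were DMSO alone for no effect and tamoxifen positive control for full effect; nearly all actives have a fitted effect of over 25% in size.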 Conditions: NIH 3T3 cell viability, qHTS; activity change, negative = cytotoxicity: at 92.2 µM (top of the series). The method, boiled down:
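AC50 values reflect concentration-dependent loss of intracellular ATP in NIH 3T3 cells after 40 hr treatment in complete culture medium, quantified by luciferase-based luminescence.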

In assay [16] the target is Glucocorticoid receptor (Homo sapiens) (UniProt P04150). The experiment in a line: qHTS assay for small molecule agonists of glucocorticoid receptor signaling (AID 588532; active means well fitted curve in the direction sought with a large enough effect in the signal ratio, with a control signal flat; the % refers to the signal ratio;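 further: 100% = dexamethasone at 0.1 µM and 0% = DMSO only wells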). The following applies: HeLa MMTV-bla, beta-lactamase ratio, agonist, 18 h; stronger effect = higher value; percent of dexamethasone control, DMSO zero. The procedure, abridged: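 MMTV-bla HeLa beta-lactamase reporter cells in 1% charcoal/dextran FBS medium, compounds up to 92 uM for 18 h at 37 C, CCF4 readout; normalized to 0.1 uM dexamethasone (100%), EC50 and efficacy from Hill fits.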
Sequence of Glucocorticoid receptor (Homo sapiens) (P04150 whole entry, looked up): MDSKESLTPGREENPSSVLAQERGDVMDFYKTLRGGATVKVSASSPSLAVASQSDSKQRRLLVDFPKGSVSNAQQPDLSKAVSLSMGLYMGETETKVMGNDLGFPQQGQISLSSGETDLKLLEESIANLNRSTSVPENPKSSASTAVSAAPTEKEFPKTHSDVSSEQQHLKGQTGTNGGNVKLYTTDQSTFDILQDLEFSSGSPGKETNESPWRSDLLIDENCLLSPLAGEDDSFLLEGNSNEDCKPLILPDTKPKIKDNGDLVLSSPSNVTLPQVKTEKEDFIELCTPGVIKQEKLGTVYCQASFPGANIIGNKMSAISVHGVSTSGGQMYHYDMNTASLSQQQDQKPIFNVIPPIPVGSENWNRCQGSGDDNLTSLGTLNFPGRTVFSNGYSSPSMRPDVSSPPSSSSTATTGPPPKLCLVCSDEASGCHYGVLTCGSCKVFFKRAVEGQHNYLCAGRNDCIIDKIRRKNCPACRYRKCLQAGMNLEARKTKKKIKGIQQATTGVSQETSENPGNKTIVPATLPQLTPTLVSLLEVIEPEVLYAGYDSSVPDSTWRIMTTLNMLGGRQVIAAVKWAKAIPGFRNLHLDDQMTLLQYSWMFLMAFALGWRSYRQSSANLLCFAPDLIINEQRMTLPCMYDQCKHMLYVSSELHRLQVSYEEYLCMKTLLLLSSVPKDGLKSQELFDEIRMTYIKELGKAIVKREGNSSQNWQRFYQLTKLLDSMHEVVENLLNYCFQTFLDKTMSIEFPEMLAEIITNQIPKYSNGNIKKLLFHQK

Assay [17] shares this target. Put plainly: qHTS assay for small molecule antagonists of glucocorticoid receptor signaling (AID 588533; active means well fitted inhibition curve with a large enough effect in the signal ratio, with a control signal flat, not every such curve was filed as active; the % refers to the signal ratio;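 further: cells stimulated with 2 nM dexamethasone as agonist; on the % scale 0 is the no-effect control and ±100 the full control effect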). The following applies: HeLa MMTV-bla, GRE beta-lactamase ratio, antagonist mode, 18 h; series mostly up to 76.8 µM. The method, boiled down: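 Antagonist-mode qHTS: compound titrations added to GRE-bla HeLa cells, then dexamethasone 2 nM final; 18 h, 37 C. CCF4 FRET fluorescence normalized to dexamethasone and DMSO; IC50 from Hill fit.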

Assay [18] has as its target Peroxisome proliferator-activated receptor gamma (Homo sapiens) (UniProt P37231). The experiment in a line: qHTS assay for small molecule agonists of peroxisome proliferator-activated receptor gamma signaling (AID 588536; active means well fitted curve in the direction sought with a large enough effect in the signal ratio, with a control signal flat, not every such curve was filed as active; the % refers to the signal ratio;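 further: 0% = DMSO basal wells and 100% = rosiglitazone at 2 µM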). Conditions: HEK293 PPARg-UAS-bla, beta-lactamase ratio, 16 h, percent of rosiglitazone response, DMSO as zero; series mostly up to 76.7 µM. The procedure, abridged: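 Ratiometric blue/green fluorescence (405 nm excitation; 460 and 530 nm emission) from CCF4-loaded HEK293 reporter cells serves as signal. Exposure to test compounds lasts 16 h at 37 C in medium containing 1% charcoal/dextran-treated serum.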

The target is the same in assay [19]. Put plainly: qHTS assay for small molecule antagonists of peroxisome proliferator-activated receptor gamma signaling (AID 588537; active means well fitted inhibition curve with a large enough effect in the signal ratio, with a control signal flat, not every such curve was filed as active; the % refers to the signal ratio;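 further: reporter cells co-stimulated with 50 nM rosiglitazone agonist during compound treatment; % of control where 0% means no effect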). Conditions: HEK293 PPARg-UAS-bla, beta-lactamase ratio, antagonist mode; series mostly up to 76.8 µM. The method, boiled down: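 Step one: plate 3000 HEK293 UAS-bla cells per well in medium with 1% stripped serum and hold 6-6.5 h at 37 C. Step two: add compound and 50 nM agonist for 16 h. Step three: CCF4 loading, fluorescence read.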

A short description of assay [20]: Cell Viability - Hek293 (AID 427;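 active means compounds whose dose-response curve shows a full or clear partial loss of cell viability, called from curve shape rather than a numeric limit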;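 further: potency means the concentration at half of the fitted maximal effect; cells exposed to compound for 40 hours at 37 °C before reading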). The following applies: qHTS. The method, boiled down:
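Luminescent ATP content (CellTiter-Glo, 20 min at room temperature) was measured after a 40 hr, 37 °C compound exposure of HEK293 cells. AC50 values came from Hill-equation fits of qHTS concentration-response data normalized to DMSO and 100 uM tamoxifen.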

“And” between values parts separate entries of the source, which are not always exact repeats. Equal values may be shown once. Inconclusive results are not listed. The source made the active and inactive calls. Unless noted, the call rests on the fitted dose curve; in most records, active means well fitted curve in the direction sought with a large enough effect; inconclusive means small, poorly fitted or top-dose-only effect, or another doubt; inactive means no such curve, though single readings can be large; an effect the other way counts as inactive or inconclusive. Some results are limits rather than exact numbers.

Sequence of Retinoic acid receptor RXR-alpha (Homo sapiens) (P19793 whole entry, looked up): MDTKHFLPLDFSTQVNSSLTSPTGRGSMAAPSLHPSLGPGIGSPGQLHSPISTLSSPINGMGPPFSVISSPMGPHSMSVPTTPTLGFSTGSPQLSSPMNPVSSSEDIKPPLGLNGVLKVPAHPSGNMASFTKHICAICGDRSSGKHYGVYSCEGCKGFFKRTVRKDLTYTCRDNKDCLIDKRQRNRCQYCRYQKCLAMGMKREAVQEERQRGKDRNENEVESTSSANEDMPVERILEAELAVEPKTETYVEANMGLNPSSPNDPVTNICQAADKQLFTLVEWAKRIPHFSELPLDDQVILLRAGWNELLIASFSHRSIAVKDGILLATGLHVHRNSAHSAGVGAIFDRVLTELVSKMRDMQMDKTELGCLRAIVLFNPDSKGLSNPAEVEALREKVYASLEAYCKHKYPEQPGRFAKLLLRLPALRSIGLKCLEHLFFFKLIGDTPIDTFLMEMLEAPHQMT
Sequence of Peroxisome proliferator-activated receptor gamma (Homo sapiens) (P37231 whole entry, looked up): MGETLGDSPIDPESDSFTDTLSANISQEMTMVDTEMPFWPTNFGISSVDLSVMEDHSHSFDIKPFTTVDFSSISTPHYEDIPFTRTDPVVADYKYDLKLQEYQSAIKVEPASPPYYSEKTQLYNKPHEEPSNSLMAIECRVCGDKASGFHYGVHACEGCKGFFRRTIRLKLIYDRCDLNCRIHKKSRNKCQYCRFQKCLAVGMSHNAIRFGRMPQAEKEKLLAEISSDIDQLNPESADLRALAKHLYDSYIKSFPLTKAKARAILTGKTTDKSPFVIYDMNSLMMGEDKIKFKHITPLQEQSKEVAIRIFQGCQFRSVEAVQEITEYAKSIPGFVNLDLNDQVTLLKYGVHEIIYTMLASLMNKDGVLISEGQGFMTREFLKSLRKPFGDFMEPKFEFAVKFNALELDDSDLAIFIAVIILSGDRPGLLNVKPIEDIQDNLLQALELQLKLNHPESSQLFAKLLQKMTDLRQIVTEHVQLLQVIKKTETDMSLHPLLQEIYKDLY
Sequence of Estrogen receptor (Homo sapiens) (P03372 whole entry, looked up): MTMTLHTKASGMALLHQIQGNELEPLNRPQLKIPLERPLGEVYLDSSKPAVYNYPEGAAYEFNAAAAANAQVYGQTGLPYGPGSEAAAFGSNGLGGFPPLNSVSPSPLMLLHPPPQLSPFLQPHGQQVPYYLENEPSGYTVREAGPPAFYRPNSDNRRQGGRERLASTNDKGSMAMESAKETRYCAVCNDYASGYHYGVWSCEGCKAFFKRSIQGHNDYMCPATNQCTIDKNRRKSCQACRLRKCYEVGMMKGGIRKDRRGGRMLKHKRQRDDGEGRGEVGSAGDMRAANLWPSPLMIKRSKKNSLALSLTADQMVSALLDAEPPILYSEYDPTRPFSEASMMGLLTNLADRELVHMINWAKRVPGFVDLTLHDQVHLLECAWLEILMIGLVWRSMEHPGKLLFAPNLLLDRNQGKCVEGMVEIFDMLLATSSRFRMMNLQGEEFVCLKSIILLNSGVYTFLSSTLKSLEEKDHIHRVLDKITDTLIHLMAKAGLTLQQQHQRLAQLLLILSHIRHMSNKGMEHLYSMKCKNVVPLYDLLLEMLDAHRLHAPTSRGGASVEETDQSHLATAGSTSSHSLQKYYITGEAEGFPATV
Sequence of Peroxisome proliferator-activated receptor delta (Homo sapiens) (Q03181 whole entry, looked up): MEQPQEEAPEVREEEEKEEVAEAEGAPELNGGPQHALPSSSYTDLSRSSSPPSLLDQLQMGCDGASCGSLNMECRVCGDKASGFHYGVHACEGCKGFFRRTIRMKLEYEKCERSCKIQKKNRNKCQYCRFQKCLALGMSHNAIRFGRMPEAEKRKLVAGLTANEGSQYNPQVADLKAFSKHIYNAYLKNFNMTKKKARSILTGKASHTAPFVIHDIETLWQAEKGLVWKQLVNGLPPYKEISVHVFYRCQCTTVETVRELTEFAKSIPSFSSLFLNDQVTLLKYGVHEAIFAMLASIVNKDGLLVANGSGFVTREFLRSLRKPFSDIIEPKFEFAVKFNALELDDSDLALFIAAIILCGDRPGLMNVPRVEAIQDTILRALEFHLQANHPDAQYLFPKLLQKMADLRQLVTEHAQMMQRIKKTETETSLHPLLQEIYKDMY

With `CCCCC#N`, the Potency in assay [1] and in assay [2] was > 92 µM (inactive) throughout. The Potency entry in assay [3], in assay [5], in [6], in assay [7], in assay [11] and in assay [12] was “inactive” in each case. The Potency entry in [14] is “inactive”. The call in assay [4], in [9] and in assay [10] was inactive. For the same molecule, the max response in assay [8] was -3.23%. For the same molecule, in [13], the activation was 1.07% (inactive).
For `CC(C)(C)c1ccccc1O`, the Potency in assay [1] and in assay [2] was > 92 µM (inactive) throughout. Further, the Potency entry in [15], in assay [3], in assay [5], in [19] and in assay [11] was “inactive” in each case. Besides, the molecule was called inactive in [4], in assay [17], in assay [9], in assay [18] and in assay [10]. Moreover, the activation is 2.08% (inactive) and 7.02% (inactive) in assay [16]; 1.34% (inactive) and -1.14% (inactive) in assay [13]. Moreover, the max response in assay [8] is 11% and 14.4%.
`BrC(Br)Br`: the Potency in [1] and in assay [2] was > 92 µM (inactive) in each case. The Potency result in assay [15], in assay [5], in [12] and in assay [14] was “inactive” throughout. Besides, the molecule was classed as inactive in assay [4], in assay [17], in assay [18] and in [10]. In addition, the activation in assay [16] was -1.59% (inactive); in assay [13] it was 2.01% (inactive).
As to `O=C(O)C(Cl)Br` (configuration not stated), the Potency is > 92 µM (inactive) in [1], > 92 µM (inactive) in assay [2] and 33.5 µM (active) in [11]. The Potency result in assay [15], in assay [3], in [5], in assay [12] and in assay [14] was “inactive” throughout. Further, the outcome in [4], in assay [9] and in assay [10] was inactive. The activation is 5.56% (inactive) in assay [16] and 0.968% (inactive) in [13]. The max response in assay [8] turned out to be 33.1%.
Consider `CCC#N`, for which the Potency in assay [1] and in assay [2] was > 92 µM (inactive) in each case. For the same molecule, the Potency entry in [3], in [5], in assay [11] and in assay [14] was “inactive” each time. Besides, the molecule was called inactive in assay [4], in [17], in assay [9] and in assay [10]. The activation in [16] is -7.32% (inactive). In [8], the max response was -1.4%.
Consider `COC(C)(C)C`, for which the Potency in assay [1] and in assay [20] was > 92 µM (inactive) in each case. The Potency entry in [15], in assay [3], in assay [11] and in [12] was “inactive” throughout. Also, the result in assay [4], in assay [9] and in assay [10] was inactive. Besides, the max response in [8] was -16.9%.
`Nc1c(Br)cc([N+](=O)[O-])cc1[N+](=O)[O-]`: the Potency in [1] is > 92 µM (inactive); in assay [20], > 92 µM (inactive); in assay [11], 37.6 µM (active); in assay [12] it was 26.6 µM (active). Moreover, the Potency result in assay [15], in assay [5], in [6] and in assay [7] was “inactive” in each case. The molecule was called inactive in assay [4], in assay [9] and in assay [10]. The max response in assay [8] turned out to be 33.6%. Moreover, the activation in [13] is 3.36% (inactive).
Regarding `Cc1coc2c1CCC(C)C2` (configuration not stated), the Potency in assay [1] and in [2] was > 92 µM (inactive) throughout. The Potency result in assay [15], in [3], in assay [5], in [6], in assay [7] and in assay [12] was “inactive” each time. Further, the Potency entry in [14] is “inactive”. In addition, the outcome in [4], in [17] and in assay [9] was inactive. Moreover, the activation was 1.47% (inactive) in [16] and 1.75% (inactive) in assay [13]. The max response in assay [8] was -2.44%.
Take `C=CC=O`: the figures for the Potency in [1], in [2] and in assay [11] were > 92 µM (inactive), > 92 µM (inactive) and 47.3 µM (active), respectively. For the same molecule, the Potency entry in assay [15] and in assay [5] was “inactive” throughout. Also, the call in assay [4], in [17], in assay [9] and in assay [18] was inactive. In addition, the activation was -2.21% (inactive) in [16] and 1.3% (inactive) in [13]. In [8], the max response is 40.7%.
